Screening results from PubChem BioAssay.
Hits are enriched below; roughly 2.4% of the tested compounds scored in any of these assays.
TLR9-MyD88 block – blocks human TLR9 binding to MyD88 | Q9NR96+Q99836 | CHO BLA complementation TLR9-MyD88, CCF4 FRET ratio | inhibition, % at 4.98 µM | hit rate 0.21% among 340,000 | AID 504734;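 active = inhibition above the mean over all tested compounds plus 3 SD, cut at about 21% in these data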;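 note: 0% = DMSO only wells and 100% = clavulanate BLA inhibitor control wells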
HSF1 activator – increases HSF-1 driven luciferase reporter signal; hit rate 1.7% among 300,000; activation, % at 9 µM; NIH3T3-HGL HSF-1 luciferase reporter, MG132, 8 h; 100% = twice DMSO control signal;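 active = mean replicate activation of at least 50% with a set share of replicates each reaching 50%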;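 note: 0% = median of the neutral control wells and 100% = twice that signal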
TLR4 MyD88 comp – blocks binding of human TLR4 to MyD88. inhibition, % at 8.4 µM. AID 861. O00206+Q99836. HeLa CL3-4 TLR4/MyD88 BLA complementation, FRET ratio. hit rate 0.18% among 200,000; in the data active = inhibition above about 25%;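 note: 0% = vehicle and 100% = reference inhibitor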
Target sequence (O00206 whole entry, looked up): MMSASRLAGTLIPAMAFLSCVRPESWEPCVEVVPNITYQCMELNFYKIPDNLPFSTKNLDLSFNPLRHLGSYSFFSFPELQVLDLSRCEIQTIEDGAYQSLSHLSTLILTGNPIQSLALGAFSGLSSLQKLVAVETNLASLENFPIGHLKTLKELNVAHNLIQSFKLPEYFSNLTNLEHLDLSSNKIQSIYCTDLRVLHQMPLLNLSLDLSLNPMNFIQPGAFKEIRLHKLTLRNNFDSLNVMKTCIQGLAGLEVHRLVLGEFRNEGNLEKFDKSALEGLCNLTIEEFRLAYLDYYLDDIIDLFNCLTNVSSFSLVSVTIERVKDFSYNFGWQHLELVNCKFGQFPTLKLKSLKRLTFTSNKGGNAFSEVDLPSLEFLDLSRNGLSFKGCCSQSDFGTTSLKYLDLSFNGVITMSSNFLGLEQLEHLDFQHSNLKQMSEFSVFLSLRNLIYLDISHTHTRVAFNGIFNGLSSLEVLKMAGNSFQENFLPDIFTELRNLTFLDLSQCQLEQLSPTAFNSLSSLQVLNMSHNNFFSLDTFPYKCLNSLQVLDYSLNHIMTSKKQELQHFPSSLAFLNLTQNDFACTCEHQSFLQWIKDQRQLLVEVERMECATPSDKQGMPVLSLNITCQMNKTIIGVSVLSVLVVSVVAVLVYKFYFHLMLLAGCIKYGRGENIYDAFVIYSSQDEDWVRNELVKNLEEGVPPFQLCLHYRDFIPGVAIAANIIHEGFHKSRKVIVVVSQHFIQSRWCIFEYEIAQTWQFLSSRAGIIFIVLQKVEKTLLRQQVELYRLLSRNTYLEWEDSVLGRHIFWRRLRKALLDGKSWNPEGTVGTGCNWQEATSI
Target sequence (Q99836 whole entry, looked up): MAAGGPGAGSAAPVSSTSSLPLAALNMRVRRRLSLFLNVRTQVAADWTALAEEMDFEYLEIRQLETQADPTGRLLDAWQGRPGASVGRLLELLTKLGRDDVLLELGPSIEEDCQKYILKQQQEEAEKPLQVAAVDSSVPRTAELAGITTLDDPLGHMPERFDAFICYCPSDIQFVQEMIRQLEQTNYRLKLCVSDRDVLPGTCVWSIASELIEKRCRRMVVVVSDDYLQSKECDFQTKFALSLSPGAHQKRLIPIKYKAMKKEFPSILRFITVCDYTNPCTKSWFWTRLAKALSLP
HSF1 inh – HSF1 inhibition; NIH3T3-HGL HSE-luciferase, MG132-induced, luminescence 8 h; stronger effect = lower value; activity change, negative = inhibition, % at 7.5 µM (by protocol); hit rate 0.77% among 300,000;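 active = more than half of replicate wells show activity change below -50%, luminescence cut by over half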;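 note: luciferase reports HSF-1 transcriptional activity via heat shock element; 0% = median of DMSO wells and -100% = zero luminescence signal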
NOD2 RIPK2 PPI – blocks binding of human NOD2 to RIPK2; hit rate 0.38% among 360,000; O43353; CHO BLA complementation NOD2-RIPK2, CCF4 ratio; inhibition, % at 4.98 µM; AID 624267; in the data active = inhibition above about 21%;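 note: 0% = vehicle only and 100% = reference blocker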
Starred values were filed as active, the others as inactive; x = no result given.

SMILES	TLR9-MyD88 block	HSF1 activator	TLR4 MyD88 comp	HSF1 inh	NOD2 RIPK2 PPI
CCOC(=O)[C@]12Cc3c(cc(OC)c(OC)c3OC)[C@H]1N(C)C(=O)c1cc(OC)ccc12	x	x	x	x	-8
CCN1C[C@]2(CO)CC[C@H](OC)[C@@]34C5C[C@H]6[C@H](OC)C5[C@](O)(C[C@H]6OC)[C@@H](C(OC)C23)[C@@H]14 (some centres not stated)	-8	-2	x	-6	5
COc1ccc(-c2nc3ccccc3c(=O)n2-c2cccnc2)cc1	1	-76	-6	-69*	-9
O=C(c1ccc(Cl)cc1)C1CCCN(Cc2ccc3nonc3c2)C1 (configuration not stated)	-4	9	4	7	1
COc1cc(O)cc2c1C(=O)OC(C)CCCC(=O)CCC/C=C\2 (configuration not stated)	0	107*	x	65	2
COc1ccc(-c2cc(=Nc3ccccc3)c3cc(C)ccc3o2)cc1	0	66*	-3	18	-4
O=C1NC(=O)C(CCc2ccncc2)(CCc2ccncc2)C(=O)N1Cc1ccccc1	4	-78	-7	-71*	-9
CCOc1cc2c(cc1OCC)-n1cccc1C(c1cccc(OCC)c1O)NC2 (configuration not stated)	-10	51*	x	29	-5
COc1ccc(CN2Cc3cc(-c4ccc(OC)cc4)ccc3-n3nncc3C2)cc1	x	x	x	x	2
COC(=O)C(Cc1ccc(N(CCCl)CCCl)cc1)N=Cc1ccccc1O (configuration not stated)	-14	33	x	3	-6
CC1CCN(CC#CCOc2ccc(Cl)cc2)CC1	-7	11	x	6	11
O=C1NC(=O)[C@]2(Cc3ccccc3N3CCN(c4ccccc4)CC32)C(=O)N1Cc1ccccc1 (some centres not stated)	-18	65*	11	22	-5
CC(=O)OC(C)(C)/C=C/C(=O)[C@](C)(O)[C@H]1[C@H](O)C[C@@]2(C)[C@@H]3CC=C4[C@H](C[C@H](O)C(=O)C4(C)C)[C@]3(C)C(=O)C[C@]12C	-4	x	12	x	14
CCC(=Nc1ccccc1N)c1c(O)[nH]c(=O)[nH]c1=O	-9	26	x	9	0
C=CCn1c(O)c(C(C)=NCc2ccco2)c(=O)[nH]c1=O	-10	13	-2	9	-8
C[C@H]1CCCC(=O)CCC/C=C/c2cc(O)cc(O)c2C(=O)O1	0	24	3	5	-15
C=C1C(=O)O[C@@H]2C[C@@H](C)[C@@H]3C=CC(=O)[C@@]3(C)[C@@H](O)[C@H]12	11	-93	x	-92*	8
O=NN(CCF)C(=O)NC1CCC(=O)NC1=O (configuration not stated)	x	x	x	x	-13
C[C@]12CCC3C(CC[C@H]4[C@@H](O)[C@H](O)CC[C@]34C)C1CCC2=O (some centres not stated)	-6	x	x	x	-21
CCOc1cc(C2NCc3ccccc3-n3cccc32)ccc1OC (configuration not stated)	-4	4	x	-2	1
Cn1c2ccccc2c2cnn(CC(=O)N3CCC4(CC3)OCCO4)c(=O)c21	x	-64	11	-56*	x
CC1(C)CN=C(Nc2nc3ccccc3s2)S1	1	54*	-9	25	-9
CCN(CC)P(=O)(NC(=O)c1cccn1C)N(CC)CC	-4	-89	-5	-84*	-1
COc1cc(C2NCc3ccccc3-n3cccc32)ccc1O (configuration not stated)	-54	54*	13	16	-3
CC(=O)OC(C)(C)/C=C/C(=O)C(C)(O)C1[C@H](O)C[C@@]2(C)C3CC=C4C(CC[C@@H](O)C4(C)C)[C@]3(CO)C(=O)C[C@]12C (some centres not stated)	-2	-61	x	-52*	5
CCOC(=O)c1c(-n2c(C)cc(/C=C3/C(=O)NC(=O)N(CC)C3=O)c2C)sc2c1CCCC2	1	-10	11	-11	-13
C=CCn1c(O)c(C(CC)=NCc2ccco2)c(=O)[nH]c1=O	-4	66*	x	21	0
CCN1C(=O)NC(=O)/C(=C/c2cc(C)n(-c3sc(C)c(C)c3C#N)c2C)C1=O	3	-68	14	-56*	-5
